Key:
Experiment in all cases: log2 ratio of Biotin-Ahx-Ub-VS probe labelling (fragment/DMSO); higher = less target engagement (more negative = stronger competition), active = hit call of the paper (q ≤ 0.05, log2 ratio ≤ -1)
Details in all cases: compound concentration: 200 uM; treatment time: 3 h
ALG13 = biological target: T1, ALG13 (UniProt Q9NP73)
T1 sequence (whole entry): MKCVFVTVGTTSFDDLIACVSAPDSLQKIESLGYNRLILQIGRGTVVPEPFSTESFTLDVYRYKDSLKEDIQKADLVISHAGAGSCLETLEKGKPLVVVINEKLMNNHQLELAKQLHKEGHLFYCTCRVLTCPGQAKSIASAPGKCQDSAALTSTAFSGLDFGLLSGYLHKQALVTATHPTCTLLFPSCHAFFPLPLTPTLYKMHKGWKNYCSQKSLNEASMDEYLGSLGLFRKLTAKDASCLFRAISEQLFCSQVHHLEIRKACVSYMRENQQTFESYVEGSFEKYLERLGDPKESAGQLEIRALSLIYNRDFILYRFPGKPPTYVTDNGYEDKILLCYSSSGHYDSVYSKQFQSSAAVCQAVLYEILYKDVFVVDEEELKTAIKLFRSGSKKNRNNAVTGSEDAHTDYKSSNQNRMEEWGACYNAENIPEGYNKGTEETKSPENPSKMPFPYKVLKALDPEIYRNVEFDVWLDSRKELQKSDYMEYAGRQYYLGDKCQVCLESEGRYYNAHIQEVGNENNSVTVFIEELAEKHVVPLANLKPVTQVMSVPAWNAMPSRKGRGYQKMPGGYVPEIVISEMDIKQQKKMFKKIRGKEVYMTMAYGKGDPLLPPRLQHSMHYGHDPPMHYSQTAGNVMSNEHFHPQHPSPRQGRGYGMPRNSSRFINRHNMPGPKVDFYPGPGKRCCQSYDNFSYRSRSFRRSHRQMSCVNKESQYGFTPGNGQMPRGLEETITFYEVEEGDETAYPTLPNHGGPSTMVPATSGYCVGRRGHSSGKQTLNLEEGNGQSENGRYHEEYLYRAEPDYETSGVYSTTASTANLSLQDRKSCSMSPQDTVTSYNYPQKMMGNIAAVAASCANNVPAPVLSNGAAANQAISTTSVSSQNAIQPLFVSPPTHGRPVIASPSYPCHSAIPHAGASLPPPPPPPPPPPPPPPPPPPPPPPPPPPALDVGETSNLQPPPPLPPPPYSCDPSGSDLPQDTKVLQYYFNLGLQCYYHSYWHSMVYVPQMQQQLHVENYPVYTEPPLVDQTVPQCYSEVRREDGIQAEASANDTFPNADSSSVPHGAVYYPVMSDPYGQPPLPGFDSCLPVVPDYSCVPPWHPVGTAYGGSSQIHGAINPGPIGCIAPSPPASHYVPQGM
Summary of the method: (§1)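 Fragment (200 µM) or vehicle was incubated for 3 h with triplicate HEK293T lysate samples of 495 µg, which were then treated with Biotin-Ahx-Ub-VS at 0.5 µM final for 1 h. Labelled DUBs were enriched on NeutrAvidin, digested with LysC and trypsin, and analysed by diaPASEF LC-MS/MS. Values are average log2 fragment/vehicle ratios from an unpaired t-test on global-median-normalised Spectronaut label-free quantities, using proteins with ≥2 unique peptides.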

ATXN3 = ATXN3 (UniProt P54252)
Sequence of ATXN3 (P54252 whole entry): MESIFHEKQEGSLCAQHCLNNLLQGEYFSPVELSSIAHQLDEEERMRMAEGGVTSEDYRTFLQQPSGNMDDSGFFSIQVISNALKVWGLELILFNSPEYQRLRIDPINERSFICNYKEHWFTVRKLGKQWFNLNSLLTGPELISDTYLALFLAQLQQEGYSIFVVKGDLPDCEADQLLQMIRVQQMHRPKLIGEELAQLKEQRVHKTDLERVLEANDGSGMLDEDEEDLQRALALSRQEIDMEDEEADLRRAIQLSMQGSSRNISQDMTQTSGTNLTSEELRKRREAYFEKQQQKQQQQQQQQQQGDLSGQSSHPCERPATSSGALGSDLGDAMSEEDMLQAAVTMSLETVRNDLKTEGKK
Summary of the method: as §1

BAP1 = biological target: T2, BAP1 (UniProt Q92560)
T2 sequence (whole entry): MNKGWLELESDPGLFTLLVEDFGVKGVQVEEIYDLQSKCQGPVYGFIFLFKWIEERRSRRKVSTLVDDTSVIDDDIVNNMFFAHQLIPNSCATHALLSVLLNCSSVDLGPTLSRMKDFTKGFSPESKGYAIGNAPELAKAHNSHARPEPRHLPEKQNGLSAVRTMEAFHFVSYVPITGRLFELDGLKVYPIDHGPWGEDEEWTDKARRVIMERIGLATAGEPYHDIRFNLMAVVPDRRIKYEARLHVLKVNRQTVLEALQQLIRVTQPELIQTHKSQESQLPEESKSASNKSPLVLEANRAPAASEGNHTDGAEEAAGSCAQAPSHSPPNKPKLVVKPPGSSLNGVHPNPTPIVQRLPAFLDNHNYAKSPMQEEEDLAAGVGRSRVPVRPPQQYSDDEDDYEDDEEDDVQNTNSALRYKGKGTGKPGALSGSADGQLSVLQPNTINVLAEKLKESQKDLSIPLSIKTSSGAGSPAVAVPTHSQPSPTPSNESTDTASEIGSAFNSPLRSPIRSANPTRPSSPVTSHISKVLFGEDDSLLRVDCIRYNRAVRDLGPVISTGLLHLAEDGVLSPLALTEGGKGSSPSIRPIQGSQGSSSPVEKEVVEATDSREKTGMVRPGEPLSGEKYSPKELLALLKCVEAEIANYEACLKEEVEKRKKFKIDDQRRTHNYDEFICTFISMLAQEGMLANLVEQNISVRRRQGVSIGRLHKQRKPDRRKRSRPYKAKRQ
Summary of the method: as §1

EIF3F = EIF3F (UniProt O00303)
Sequence of EIF3F (O00303 whole entry): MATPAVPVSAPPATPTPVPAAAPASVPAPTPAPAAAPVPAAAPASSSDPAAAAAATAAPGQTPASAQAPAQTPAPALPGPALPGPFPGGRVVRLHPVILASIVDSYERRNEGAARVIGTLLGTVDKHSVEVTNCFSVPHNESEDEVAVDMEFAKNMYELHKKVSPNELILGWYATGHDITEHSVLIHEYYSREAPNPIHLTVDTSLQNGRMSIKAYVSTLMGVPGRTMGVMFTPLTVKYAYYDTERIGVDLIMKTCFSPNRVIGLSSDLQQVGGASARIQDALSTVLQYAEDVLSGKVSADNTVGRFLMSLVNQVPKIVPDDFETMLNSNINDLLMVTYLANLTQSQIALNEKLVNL
Summary of the method: as §1

EIF3H = EIF3H (UniProt O15372)
Sequence of EIF3H (O15372 whole entry): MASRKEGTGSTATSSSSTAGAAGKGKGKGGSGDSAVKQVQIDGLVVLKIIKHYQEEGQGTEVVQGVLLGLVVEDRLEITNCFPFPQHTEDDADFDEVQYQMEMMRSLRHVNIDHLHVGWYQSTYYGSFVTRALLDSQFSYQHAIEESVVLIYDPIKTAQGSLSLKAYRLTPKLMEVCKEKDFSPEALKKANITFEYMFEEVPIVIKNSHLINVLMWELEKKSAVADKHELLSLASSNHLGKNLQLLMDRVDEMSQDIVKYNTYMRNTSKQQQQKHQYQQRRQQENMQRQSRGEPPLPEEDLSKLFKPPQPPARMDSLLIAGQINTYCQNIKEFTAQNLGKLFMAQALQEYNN
Summary of the method: as §1

FAM105A = biological target: T3, FAM105A (UniProt Q9NUU6)
T3 sequence (whole entry): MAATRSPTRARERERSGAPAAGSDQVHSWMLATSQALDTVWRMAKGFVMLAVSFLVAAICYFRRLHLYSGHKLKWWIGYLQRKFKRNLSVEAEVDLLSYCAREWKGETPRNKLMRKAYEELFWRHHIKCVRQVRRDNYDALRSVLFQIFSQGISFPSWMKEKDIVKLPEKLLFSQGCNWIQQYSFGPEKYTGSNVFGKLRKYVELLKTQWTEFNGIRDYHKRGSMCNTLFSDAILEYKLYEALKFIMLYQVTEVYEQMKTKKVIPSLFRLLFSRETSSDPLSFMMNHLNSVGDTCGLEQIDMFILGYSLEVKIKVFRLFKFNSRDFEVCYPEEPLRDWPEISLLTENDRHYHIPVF
Summary of the method: as §1

OTUB1 = OTUB1 (UniProt Q96FW1)
Sequence of OTUB1 (Q96FW1 whole entry): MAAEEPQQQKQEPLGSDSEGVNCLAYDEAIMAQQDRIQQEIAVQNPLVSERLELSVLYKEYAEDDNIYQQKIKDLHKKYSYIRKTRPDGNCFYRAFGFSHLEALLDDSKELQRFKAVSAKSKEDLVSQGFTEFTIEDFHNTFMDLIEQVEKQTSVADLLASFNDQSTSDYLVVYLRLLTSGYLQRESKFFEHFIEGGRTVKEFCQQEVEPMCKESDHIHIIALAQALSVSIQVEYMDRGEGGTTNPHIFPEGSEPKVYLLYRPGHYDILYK
Summary of the method: as §1

OTUD4 = biological target: T4, OTUD4 (UniProt Q01804)
T4 sequence (whole entry): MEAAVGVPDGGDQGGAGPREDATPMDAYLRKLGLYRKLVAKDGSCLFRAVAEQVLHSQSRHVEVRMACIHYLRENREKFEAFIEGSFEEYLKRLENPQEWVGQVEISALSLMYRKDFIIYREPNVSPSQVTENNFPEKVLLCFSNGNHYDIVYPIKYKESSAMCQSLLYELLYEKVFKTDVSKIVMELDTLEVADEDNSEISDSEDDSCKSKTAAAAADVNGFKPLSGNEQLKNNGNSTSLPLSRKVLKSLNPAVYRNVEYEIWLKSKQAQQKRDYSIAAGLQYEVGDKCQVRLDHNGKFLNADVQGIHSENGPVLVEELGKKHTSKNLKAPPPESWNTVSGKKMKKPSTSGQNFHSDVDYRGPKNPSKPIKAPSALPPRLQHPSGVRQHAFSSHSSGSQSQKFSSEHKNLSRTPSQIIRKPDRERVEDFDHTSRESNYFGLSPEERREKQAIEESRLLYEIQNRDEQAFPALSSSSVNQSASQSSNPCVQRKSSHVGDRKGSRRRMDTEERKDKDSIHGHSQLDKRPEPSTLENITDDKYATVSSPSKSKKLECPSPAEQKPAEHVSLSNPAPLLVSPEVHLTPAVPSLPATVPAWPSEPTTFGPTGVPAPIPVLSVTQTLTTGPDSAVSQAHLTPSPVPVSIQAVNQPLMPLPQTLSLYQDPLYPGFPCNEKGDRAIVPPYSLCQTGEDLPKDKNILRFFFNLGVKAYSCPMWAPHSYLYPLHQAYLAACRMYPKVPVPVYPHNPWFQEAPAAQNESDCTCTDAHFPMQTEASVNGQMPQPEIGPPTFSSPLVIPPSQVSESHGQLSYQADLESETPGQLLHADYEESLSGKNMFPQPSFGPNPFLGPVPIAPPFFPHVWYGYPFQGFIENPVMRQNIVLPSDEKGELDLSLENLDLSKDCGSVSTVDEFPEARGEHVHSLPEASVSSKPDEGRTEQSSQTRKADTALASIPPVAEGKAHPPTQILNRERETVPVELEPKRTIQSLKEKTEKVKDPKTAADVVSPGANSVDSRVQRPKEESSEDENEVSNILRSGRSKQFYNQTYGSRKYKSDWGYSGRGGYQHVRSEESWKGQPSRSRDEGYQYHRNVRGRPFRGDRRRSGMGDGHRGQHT
Summary of the method: as §1

OTUD5 = biological target: T5, OTUD5 (UniProt Q96G74)
T5 sequence (whole entry): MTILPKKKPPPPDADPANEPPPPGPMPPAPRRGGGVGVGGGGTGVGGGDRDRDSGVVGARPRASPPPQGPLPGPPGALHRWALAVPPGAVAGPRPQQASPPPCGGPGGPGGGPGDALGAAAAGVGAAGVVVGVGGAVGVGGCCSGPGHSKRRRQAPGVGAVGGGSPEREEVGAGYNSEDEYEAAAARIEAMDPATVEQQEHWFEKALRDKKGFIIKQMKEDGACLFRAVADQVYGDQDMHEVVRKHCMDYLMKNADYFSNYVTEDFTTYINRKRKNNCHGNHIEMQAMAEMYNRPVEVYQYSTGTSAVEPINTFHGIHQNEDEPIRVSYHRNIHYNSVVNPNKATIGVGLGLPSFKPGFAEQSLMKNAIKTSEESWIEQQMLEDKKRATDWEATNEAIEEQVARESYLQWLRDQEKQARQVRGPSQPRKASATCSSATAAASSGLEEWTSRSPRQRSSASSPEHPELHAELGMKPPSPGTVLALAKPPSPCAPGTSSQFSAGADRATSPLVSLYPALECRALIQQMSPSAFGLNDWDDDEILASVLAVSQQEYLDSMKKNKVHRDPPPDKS
Summary of the method: as §1

Measured: log2 ratio of Biotin-Ahx-Ub-VS probe labelling

CC(c1ccccc1)N(C)C(=O)CCl (centres undefined)
inactive: ALG13 -0.0878 | ATXN3 -0.667 | BAP1 -0.362 | EIF3F 0.107 | EIF3H 0.0952 | FAM105A -0.093 | OTUB1 0.146 | OTUD4 -0.0165 | OTUD5 -0.419
